Source: the supplement of paper PMC12669032
A number with no mark means an inactive call.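 The calls were made as follows: active = AUC reduced over 20% with Padj below 0.05 in at least 2 of 3 replicates; inactive = otherwise.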

Experiments:
[1] = tested on: Roseburia intestinalis; experiment: growth AUC relative to DMSO control (median of replicates) (fraction); higher = more growth (less inhibition), active = hit call of the paper; conditions: 20 µM; 24 h
Procedure, shortened: (§1)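 Hourly OD600 readings over 24 h tracked anaerobic gut bacterial monocultures grown at 37 °C in mGAM from OD600 0.05 with 20 µM compound (1% DMSO). After the minimum OD was set to 0, area under the growth curve was normalised to the plate median of solvent-only wells, or to row and column medians on the industrial chemical plate. Values are medians of three biological replicates grown on separate days.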

[2] = tested on: Streptococcus salivarius; experiment: as above; conditions: 20 µM; 24 h
Procedure, shortened: as §1

Row | SMILES | growth AUC [1] | growth AUC [2]
1 | COCCCNc1nc(NC(C)C)nc(SC)n1 | 0.995 | 0.969
2 | Cc1cc(C)cc(OCC(C)Nc2nc(N)nc(C(C)(C)F)n2)c1 (stereo unspecified) | 0.971 | 0.967
3 | S=C([S-])NCCNC(=S)[S-].S=C([S-])NCCNC(=S)[S-].[Mn+2].[Zn+2] | 0.999 | 1.03
4 | CC(C)(c1ccc(O)cc1)c1ccc(O)cc1 | 1.06 | 1.01
5 | CC(C)(C)[C@@H](O)[C@@H](Cc1ccc(Cl)cc1)n1cncn1 (mixture of isomers) | 0.963 | 0.95
6 | Cc1cccc(C)c1N(CC(=O)O)C(=O)CS(=O)(=O)[O-].[Na+] | 0.979 | 0.972
7 | O=C(O)[C@@H](S)[C@@H](S)C(=O)O | 1 | 0.997
8 | c1ccc2[nH]c(-c3cscn3)nc2c1 | 0.998 | 0.937
9 | COc1c(I)cc(C#N)cc1I | 0.989 | 0.982
10 | Clc1ccc(Sc2cc(Cl)c(Cl)cc2Cl)cc1 | 0.937 | 0.933
11 | CC(C)N(C(=O)CS(=O)(=O)[O-])c1ccc(F)cc1.[Na+] | 1.03 | 0.973
12 | CCCCC(CC)COC(=O)COc1ccc(Cl)cc1C (stereo unspecified) | 0.93 | 0.978
13 | C=CCc1ccc(O)c(OC)c1 | 0.937 | 0.975
